CYP2C19 inh: blockers of cytochrome P450 2C19 activity – biochemical, luminescence, ADME assay, primary screen. P33261. CYP2C19 Supersomes, luciferin-H EGE luminescence, 30 min. inhibition, % at 5 µM. hit rate 21% among 96,000. AID 778, 2007;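 active = CYP2C19 inhibition above a set limit at 5 µM in the primary screen, cut at about 50% in these data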
Target sequence (P33261 whole entry, looked up): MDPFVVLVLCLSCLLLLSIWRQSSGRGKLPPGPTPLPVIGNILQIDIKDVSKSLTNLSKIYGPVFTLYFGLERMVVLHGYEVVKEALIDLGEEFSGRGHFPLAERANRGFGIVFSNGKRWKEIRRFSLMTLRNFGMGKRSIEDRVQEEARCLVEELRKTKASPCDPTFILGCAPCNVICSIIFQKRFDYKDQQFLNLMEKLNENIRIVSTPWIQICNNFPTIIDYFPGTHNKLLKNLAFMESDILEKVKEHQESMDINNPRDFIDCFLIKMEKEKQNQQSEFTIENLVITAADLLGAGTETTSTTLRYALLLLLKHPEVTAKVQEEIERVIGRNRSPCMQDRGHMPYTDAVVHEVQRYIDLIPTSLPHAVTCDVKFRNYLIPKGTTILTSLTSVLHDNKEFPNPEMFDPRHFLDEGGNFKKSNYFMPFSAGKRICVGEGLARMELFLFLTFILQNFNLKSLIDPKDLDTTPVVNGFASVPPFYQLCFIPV
PostGolgi ctrl: growth inhibition of yeast control strain, primary screen, counter-screen for post-Golgi transport modulator project; efflux-deficient yeast background strain, growth absorbance A615, 16 h; inhibition, % at 10 µM; hit rate 5% among 98,000
CYP2C9 activ: human CYP2C9 activators, primary screen, biochemical, luminescence; recombinant CYP2C9, luciferin-H conversion; stronger effect = higher value; factor 1 = untreated enzyme, 0 = blocked; activation factor at 5 µM; hit rate 1.4% among 96,000; AID 1024, 2008;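 active = activation factor of 2 or more for CYP2C9 at a 5 µM dose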
CYP2C19 act: human CYP2C19 activators, primary screen, biochemical, luminescence | 96,000 tested, under 10 active | Cytochrome P450 2C19 (Homo sapiens), P33261 | activation factor at 5 µM | recombinant CYP2C19, luciferin-H EGE luminescence; stronger effect = higher value; 0 = fully inhibited enzyme, 1 = untreated enzyme | AID 1025, 2008;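 active = activation factor of at least 2 at 5 µM in the primary screen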
CYP2C9 inh: blockers of cytochrome P450 2C9 activity – biochemical, luminescence, ADME assay, primary screen; P11712; CYP2C9 Supersomes, luciferin-H conversion; inhibition, % at 5 µM; hit rate 20% among 96,000;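 active = blocking of liver enzyme CYP2C9 beyond about 50% at 5 µM, limit read from the data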
PostGolgi yeast: phenotypic screen on post-Golgi transport, primary screen. post-Golgi transport phenotypic cell assay. inhibition, % at 10 µM. hit rate 0.9% among 98,000;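 also: yeast cells grown in 1536-well plates; yeast grown about 18 h at 30C before absorbance read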
Each line names hits and unclear results; the compound was inactive in the other large screens. The list is not random: actives were taken first. Their share in the collection is about 32%. Rule as the data show it, unless noted: active = inhibition above about 30%; inactive = the rest.

Cc1cc(NS(=O)(=O)c2ccccc2)cc(Cl)c1O	CYP2C19 inh 100.1
CC1CCCC(NC(=S)Nc2ccc(SC(F)F)cc2)C1C (stereo not given)	CYP2C19 inh 68
COC(=O)CCC(=O)c1oc2ccc(Br)cc2c1N	none (no result: CYP2C19 inh, CYP2C9 activ, CYP2C19 act, CYP2C9 inh)
O=C(CN1CCOCC1)NCCC12CC3CC(CC(C3)C1)C2	CYP2C19 inh 54
Cc1ccccc1C1CC(c2ccc(Br)cc2)Nc2nc(N)nn21 (stereo not given)	none (no result: CYP2C19 inh, CYP2C9 activ, CYP2C19 act, CYP2C9 inh)
CCSc1nc2sc3c(c2c(=O)n1CC)CC(C)(C)OC3	none
CCS(=O)(=O)N1Cc2ccccc2CC1C(=O)N1CCN(c2ccccc2)CC1 (stereo not given)	none
C=CCN1C(=O)C(CC(=O)Nc2ccc(OC)cc2)N(Cc2ccco2)C1=S (stereo not given)	CYP2C19 inh 95.7
CN(C1CCCCC1)S(=O)(=O)c1ccc2c(c1)c(=O)c(C(=O)N1CCc3ccccc3C1)cn2C	none
Cc1csc(NC(=O)CSc2nnc3ncccn23)n1	none
COc1c(F)c(F)c(C(=O)Nc2ccc(N3CCN(C(C)=O)CC3)c(Cl)c2)c(F)c1F	CYP2C9 inh 66
Cc1ccc(NC(=O)CSc2nnc(Cn3cnc4ccccc43)o2)c(C)c1	none (no result: CYP2C19 inh, CYP2C9 activ, CYP2C19 act, CYP2C9 inh)
O=C(O)CCCSCC(=O)Nc1ccccc1	none
CCc1ccc2[nH]c(=O)c(CN(CCCO)C(=O)NCc3ccccc3)cc2c1	none
O=C(c1ccc2c(=O)n(-c3ccccc3)c(=O)[nH]c2c1)N1CCN(c2ccc(F)cc2)CC1	none
CCC(=O)c1ccc(OCC(=O)O)cc1	none
CCOC(=O)Nc1ccc2c(c1)N(C(=O)CN1CCN(C)CC1)c1ccccc1S2	CYP2C19 inh 58
CCN(CC)CCCNC(=O)CC1Oc2ccc(C)cc2NC1=O (stereo not given)	none
COc1ccccc1-c1nnc2sc(COc3ccc(Cl)cc3Cl)nn12	PostGolgi ctrl 40.9
CCOc1ccc(N2CC(C(=O)Nc3cccc(C)c3C)CC2=O)cc1 (stereo not given)	none
CCOc1ccc(NC(=O)CN2CCN(CC(=O)Nc3ccc4c(c3)OCCO4)CC2)cc1	none
CC(C)n1c2ccccc2c2nnc(SCC(=O)OCN3C(=O)c4ccccc4C3=O)nc21	none
Cc1ccc(CNC(=O)CN(C)S(=O)(=O)c2cccc3cccnc23)cc1	CYP2C19 inh 88
O=C(Nc1ccc2c(c1)OCO2)c1ccc(Cl)s1	CYP2C19 inh 81, CYP2C9 inh 62
COc1ccc(C(C)N2CC34C=CC(O3)C(C(=O)O)C4C2=O)cc1 (stereo not given)	none
COC(=O)CCC(=O)Nc1ccc(S(=O)(=O)N2CCCCCC2)cc1	none
CN(C)c1oc(-c2ccccc2Cl)nc1S(=O)(=O)c1ccccc1	CYP2C19 inh 79, PostGolgi ctrl 32
COc1ccccc1-c1nnc2n1N=C(C(C)(C)C)CS2	CYP2C19 inh 79
Cc1ccc2oc(=O)n(CC(=O)O)c2c1	none
CCCN(CCC)S(=O)(=O)c1ccc(C(=O)N2CCOCC2)cc1	none
CC1CC(NC(=O)C2(C)CC2(Cl)Cl)CC(C)(C)C1 (stereo not given)	none
Cc1ccc(NC(=O)C2CCCN(S(=O)(=O)c3cnc[nH]3)C2)c(Br)c1 (stereo not given)	CYP2C19 inh 92.9, CYP2C9 inh 95.0
Cc1ccc(C(=O)CC2(O)C(=O)N(C)c3ccc(Br)cc32)c(C)c1 (stereo not given)	CYP2C19 inh 62.5, CYP2C9 inh 55.1
Cc1noc(C)c1C(=O)N1CCN(Cc2ccccc2)CC1	CYP2C19 inh 91
Cc1cc(C)cc(NC(=O)N2CCCC2C(=O)Nc2ccc(-n3cnnn3)c(C)c2)c1 (stereo not given)	CYP2C19 inh 96
CNS(=O)(=O)c1cccc(C(=O)OCC(=O)NCc2ccccc2)c1	CYP2C9 activ 2.4
NC(=O)C1(N2CCCCC2)CCN(Cc2ccc(F)cc2)CC1	none
O=S(=O)(N/N=C/c1ccc2c(c1)OCCO2)c1ccc(Cl)cc1	CYP2C9 inh 70.8
COc1cc(SC#N)ccc1N=Cc1c(C)[nH]n(-c2ccc(Cl)cc2)c1=O	PostGolgi ctrl 31.9
O=C(c1ccc(Cl)c(Cl)c1)N1CCOCC1	none (no result: CYP2C19 inh, CYP2C9 activ, CYP2C19 act, CYP2C9 inh)
